Reference: PubChem BioAssay AID1347165 (National Center for Advancing Translational Sciences (NCATS), 2019)
In all, about 220,000 compounds went through this assay and about 5,700 (2.6%) were called active. Another 18% or so got no clear call; they are omitted. This is one part of a sample in which actives are shown more often than they occur. A number with no mark means an inactive call. Calls follow the shape of the dose curve; as a rule, active = well fitted inhibition curve with a large enough effect; inconclusive = small, poorly fitted or top-dose-only effect; inactive = no such curve, though single readings can be large or run the other way.

Biological target: Lysine-specific demethylase 5B (Homo sapiens) (UniProt Q9UGL1)
Experiment: Primary screen for KDM5B Histone Demethylases FDH-coupled qHTS; also: nearly all actives have a fitted effect of over 70% in size; as to activity change, negative = inhibition: 0% is about no effect
Conditions: FDH-coupled NADH fluorescence (FDH is formaldehyde dehydrogenase); series mostly up to 57.7 µM; activity change, negative = inhibition: at the top concentration
How it was run: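 qHTS format, multiple compound concentrations. Buffer 50 mM HEPES pH 7.5/0.01% Tween-20; 200 nM KDM5BΔAP final; 10 min compound preincubation; substrate-mix levels 12.5 µM peptide, 25 µM α-KG, 0.25 mM NAD⁺; 30 min RT; ΔRFU.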
Potency is read from the fitted curve at half-maximal effect.

Chain of Lysine-specific demethylase 5B (Homo sapiens) (Q9UGL1 whole entry, looked up): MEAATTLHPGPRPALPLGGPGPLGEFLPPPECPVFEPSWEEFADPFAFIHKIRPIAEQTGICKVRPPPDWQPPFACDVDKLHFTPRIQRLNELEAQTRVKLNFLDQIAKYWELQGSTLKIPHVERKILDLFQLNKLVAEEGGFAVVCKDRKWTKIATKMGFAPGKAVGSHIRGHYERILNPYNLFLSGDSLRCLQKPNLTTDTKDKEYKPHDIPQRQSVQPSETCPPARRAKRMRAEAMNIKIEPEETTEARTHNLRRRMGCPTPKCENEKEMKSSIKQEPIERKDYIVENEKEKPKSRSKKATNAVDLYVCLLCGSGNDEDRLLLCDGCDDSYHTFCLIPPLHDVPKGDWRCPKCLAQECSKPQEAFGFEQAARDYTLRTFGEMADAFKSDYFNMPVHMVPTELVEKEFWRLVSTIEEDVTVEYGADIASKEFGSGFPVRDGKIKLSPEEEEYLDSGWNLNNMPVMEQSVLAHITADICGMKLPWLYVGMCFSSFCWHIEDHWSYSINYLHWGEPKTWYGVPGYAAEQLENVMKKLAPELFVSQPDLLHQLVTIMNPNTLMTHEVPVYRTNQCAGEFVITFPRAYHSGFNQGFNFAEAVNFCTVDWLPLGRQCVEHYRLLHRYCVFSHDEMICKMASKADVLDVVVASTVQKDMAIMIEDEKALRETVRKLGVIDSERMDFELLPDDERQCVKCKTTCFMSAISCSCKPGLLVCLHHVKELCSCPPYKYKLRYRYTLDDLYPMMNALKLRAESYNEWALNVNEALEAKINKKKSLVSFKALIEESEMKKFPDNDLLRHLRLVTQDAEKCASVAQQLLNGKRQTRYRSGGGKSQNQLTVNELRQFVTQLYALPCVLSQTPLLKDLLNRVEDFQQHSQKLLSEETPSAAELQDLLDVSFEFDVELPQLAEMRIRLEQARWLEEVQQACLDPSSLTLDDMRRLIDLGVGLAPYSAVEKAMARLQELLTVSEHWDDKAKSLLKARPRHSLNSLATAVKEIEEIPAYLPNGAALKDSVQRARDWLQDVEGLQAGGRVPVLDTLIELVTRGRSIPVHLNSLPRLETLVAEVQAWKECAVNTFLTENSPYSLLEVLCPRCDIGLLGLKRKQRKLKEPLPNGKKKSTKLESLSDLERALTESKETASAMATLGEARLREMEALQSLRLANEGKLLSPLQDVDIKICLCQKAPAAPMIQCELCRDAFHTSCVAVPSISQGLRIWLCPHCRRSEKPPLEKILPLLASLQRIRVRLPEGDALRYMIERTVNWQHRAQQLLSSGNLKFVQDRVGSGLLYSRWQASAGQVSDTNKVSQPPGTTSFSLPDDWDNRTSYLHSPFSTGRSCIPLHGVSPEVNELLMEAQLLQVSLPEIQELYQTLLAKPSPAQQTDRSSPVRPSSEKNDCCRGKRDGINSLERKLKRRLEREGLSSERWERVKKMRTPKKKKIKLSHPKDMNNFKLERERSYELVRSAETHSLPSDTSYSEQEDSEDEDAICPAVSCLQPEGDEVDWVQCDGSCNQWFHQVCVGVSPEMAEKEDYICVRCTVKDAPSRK

SMILES | activity change, negative = inhibition | Potency
CCc1nc2nccc(-c3ccco3)n2n1 | – | 28.2 µM (active)
COc1cccc(CNC(=O)N2CCCC3(C2)Nc2cccnc2NC3=NC2CCCC2)c1 (stereo unspecified) | – | 28.2 µM (active)
Cc1cc(=O)oc2cc(OCC(=O)NCC(C)(c3ccccc3)c3ccccc3)ccc12 | -25% | –
O=C(NC1CCCN(c2cc(-c3ccccc3)[nH]n2)C1)c1cccc2[nH]ccc12 (stereo unspecified) | – | 28.2 µM (active)
COc1cccc(N2C(=O)NC(=NC3CCCC3)C23CCN(C(=O)c2ccc(C)cc2)C3)c1 (stereo unspecified) | 6.94% [at 115 µM] | –
Nc1nc2c(s1)C(c1ccccc1)CC(=O)N2 (stereo unspecified) | – | 28.2 µM (active)
O=C(/C=C/c1ccc(-c2cc(Cl)ccc2Cl)o1)c1ccc(F)cc1 | -4.81% | –
O=C1c2ccccc2NC(c2cnc3ccccc3n2)N1c1ccc(Cl)cc1 (stereo unspecified) | 3.11% | –
C#Cc1cccc(NS(=O)(=O)c2ccc(OC)c3ncccc23)c1 | -10.4% | –
Cc1nnc(-c2cc(-c3ccccc3)ccn2)n1CCc1ccccc1 | 8.26% [at 86.2 µM] | –
O=C(CCc1ccccc1)NCCn1cccc1-c1nc(-c2ccc3c(c2)OCO3)no1 | – | 31.6 µM (active)
O=C(C1NCCc2[nH]cnc21)N1CCc2nnc(-c3ccccc3)n2CC1 (stereo unspecified) | -24.4% | –
O=C(NC1CCN(c2cc(-c3ccc(Cl)cc3)[nH]n2)CC1)c1ccccc1F | -1.6% | –
COc1ccc(CN2CC(Oc3ccc(F)c(F)c3)C2)cc1 | -0.531% [at 149 µM] | –
Cc1cc(C(=O)N2CCC3(CC2)CC(C(=O)N2CCOCC2)N(C)C3)nn1C (stereo unspecified) | 9.57% | –
CCCc1noc(CSc2nc(-c3ccco3)nc3ccccc23)n1 | -14% | –
Cn1cccc1CN1CCC2(CC1)CNc1ccccc1[S+](=O)([O-])N2 | -25.4% | –
O=S(=O)(c1ccc(Cl)cc1)c1nc(-c2ccco2)oc1N1CCCCC1 | -11.1% | –
Cc1noc(C)c1CCCNC(=O)c1ccc(N(C)C2CCOC2)nc1 (stereo unspecified) | 1.14% | –
Cc1ccc(NC(=O)CN(C)C(=O)c2cc3ccc(F)cc3nc2C)cc1 | -9.53% | –
O=C(CSc1ncnc2c1cnn2-c1ccccc1)NC(=O)NC1CCCC1 | 14.8% | –
Cc1ccc(CNC(=O)[C@H](C)NC(=O)[C@@H]2Cc3ccccc3CN2)cc1 | 5.1% | –
CCOc1cccc2cc(-c3cc(=O)oc4cc(OC(=O)N5CCOCC5)ccc34)c(=O)oc12 | -7.16% | –
COc1ccc(OC)c(CCNC(=O)c2nn(C)c3c2CS(=O)(=O)c2ccccc2-3)c1 | 13.7% | –
COc1ccc(CN2CCc3ncc(C(=O)NCCOc4ccccc4)n3CC2)cn1 | 8.49% [at 86.2 µM] | –
O=C(Nc1cccnc1)[C@@H]1C[C@@H](c2ccc(F)cc2)N([S+](=O)([O-])c2ccccc2)C1 | -8.21% [at 86.2 µM] | –

SMILES | activity change, negative = inhibition | Potency
CCCn1nc(C(=O)OCC(=O)N2CCc3ccccc32)c2ccccc2c1=O | 24.1% | –
COc1ccc(OC)c(S(=O)(=O)N2CCCC(C(=O)NCCc3ccccc3)C2)c1 (stereo unspecified) | 26.3% | –
COc1ccccc1C(=O)N1CCC2(CC1)CC(=O)c1ccccc1O2 | – | 31.6 µM (active)
COc1ccccc1C(=O)N1CCC2(C1)C(=NC1CCCC1)NC(=O)N2c1cccnc1 (stereo unspecified) | 9.75% [at 115 µM] | –
COC(=O)[C@@H]1Cc2c([nH]c3ccccc23)[C@H]2C[C@@H](NCCN3CCOCC3)C[C@@H](c3ccccc3F)N21 | – | 17.8 µM (active)
O=C(Cc1ccccc1Cl)N1CCN(c2ncnc3nc[nH]c23)CC1 | 4.8% | –
COc1ccccc1NC(=O)CSC1=Nc2ccccc2C2=NC(CC(=O)NCc3cccs3)C(=O)N12 (stereo unspecified) | -5.93% | –
Cc1ccc(C(=O)N2CCN(c3oc(C4CC4)nc3C#N)CC2)c(C)c1 | 5.21% | –
Cc1occc1C(=O)NC1CCCN(Cc2ccc(CC(C)C)cc2)C1 (stereo unspecified) | 21.5% | –
CN1C[C@@H](NC(=O)c2ccc(C(C)(C)C)cc2)C[C@H]1c1nc(-c2ccc3ccccc3c2)no1 | – | 25.1 µM (active)
O=[S+]([O-])(Nc1cccnc1)c1ccc2c(c1)OCCN(Cc1ccc(F)cc1)C2 | 4.51% [at 86.2 µM] | –
CC(C)(C)c1ccc(OCC(=O)N2CCC(c3nc4ccccc4s3)CC2)cc1 | 10.7% [at 11.5 µM] | –
COc1ccc2nc(C)c(C(=O)N(C)CC3COc4ccccc4O3)cc2c1 (stereo unspecified) | -8.89% | –
CCn1cnnc1CC1CCN(C(=O)c2cc(-c3ccc(F)cc3)nc3ccccc23)CC1 | – | 22.4 µM (active)
CCCCCCCCNS(=O)(=O)/C=C/c1cc(C)ccc1CNC(=O)OC(C)(C)C | -5.34% | –
Cc1ccc(C)c(-c2cc3c(=O)n(CCNC(=O)c4ccncc4)ccn3n2)c1 | -19% | –
Cc1cccc(C(C)C)c1NC(=O)CSc1nnc(-c2cc(-c3ccccc3)n[nH]2)n1N | 21.3% | –
O=C(c1ccc(-c2ccc(N3CCCCC3)nc2)cc1)N1CCOCC1 | – | 28.2 µM (active)
COc1cccc(-c2nc(COc3ccccc3C#N)cs2)c1 | -29% | –
O=C(Nc1cccc(Cl)c1)[C@@H]1C[C@H](c2ccc(F)cc2)N([S+](=O)([O-])C2CC2)C1 | -4.57% [at 86.2 µM] | –
O=C1Cc2c(-c3ccc(F)cc3F)n[nH]c2CN1Cc1ccccc1F | 7.91% [at 86.2 µM] | –
COCCn1c(C(=O)NCc2ccncc2)nc2ccccc2c1=O | 11.4% | –
O=C(CSc1ncc(CO)n1Cc1ccc(F)cc1)NCc1ccc2c(c1)OCO2 | 13.1% | –
Cc1ccsc1C(=O)N1CCCC2(C1)Nc1cccnc1NC2=NC1CCCC1 (stereo unspecified) | – | 25.1 µM (active)
COc1ccc(N2C(=O)C(C)CS2(=O)=O)cc1S(=O)(=O)Nc1ccc(N2CCCC2)cc1 (stereo unspecified) | -5.29% | –
